Experimental data as given in PubChem BioAssay (NCI).
Compounds without any hit were thinned out: in the full panel of roughly 79,000, 15% have a hit. Activity calls are given as the source filed them. No stated cut-off is given here; in the data, active means growth inhibition above about 70%; inactive means the rest.

Experiments:
[1] = NCI Yeast Anticancer Drug Screen. Data for the wt1 strain (AID 149);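 further: 0% = growth of vehicle-treated wt1 cultures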; settings: S. cerevisiae wt1 strain (SPY 50644) growth inhibition, hits give high values
Procedure, shortened: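 Measured: growth of wt1 yeast under compound versus vehicle treatment, reported as inhibition.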

[2] = NCI Yeast Anticancer Drug Screen. Data for the rad50EPP+ strain (AID 151);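 further: 0% = growth of vehicle-treated control cultures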; settings: S. cerevisiae rad50 mutant strain, hits give high values
Procedure, shortened: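 Exposing the rad50EPP+ strain to each compound, growth was compared with vehicle-only cultures to give inhibition.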

[3] = NCI Yeast Anticancer Drug Screen. Data for the mgt1 strain (AID 153); settings: S. cerevisiae mgt1 mutant growth inhibition, hits give high values
Procedure, shortened: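 Genetically defined yeast (mgt1) treated with compound; inhibition of growth expressed against vehicle-treated controls.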

[4] = NCI Yeast Anticancer Drug Screen. Data for the rad50 strain (AID 155);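 further: 0% = growth of vehicle-only cultures of the same strain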; settings: S. cerevisiae rad50 strain growth inhibition, hits give high values
Procedure, shortened: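 Growth of the mutant yeast was measured after compound exposure and referenced to vehicle-treated cultures.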

[5] = NCI Yeast Anticancer Drug Screen. Data for the mec2-1 strain (AID 157); settings: S. cerevisiae mec2-1 strain, hits give high values
Procedure, shortened: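 Readout is yeast growth inhibition, normalised to vehicle-treated controls, in the mec2-1 strain exposed to compound.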

[6] = NCI Yeast Anticancer Drug Screen. Data for the rad14 strain (AID 159);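 further: 0% = growth of vehicle-treated control cultures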; settings: S. cerevisiae rad14 strain growth inhibition, hits give high values
Procedure, shortened: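 Here, inhibition of yeast growth was measured after compound exposure, using a strain with a genetic defect in DNA damage repair and vehicle-treated cultures as the reference.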

[7] = NCI Yeast Anticancer Drug Screen. Data for the sgs1 mgt1 strain (AID 161);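 further: 0% = growth of cultures given vehicle only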; settings: S. cerevisiae sgs1 mgt1 strain, hits give high values
Procedure, shortened: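 This yeast growth screen uses a strain with defined DNA-repair lesions; compound-treated growth is compared with vehicle-treated growth.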

[8] = NCI Yeast Anticancer Drug Screen. Data for the CLN2oe strain (AID 163);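 further: 0% = growth of vehicle-only control cultures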; settings: S. cerevisiae CLN2oe strain, hits give high values
Procedure, shortened: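 Values reflect how much compound exposure reduced yeast growth, referenced to vehicle-exposed cells. Assay organism is a strain with a defined genetic change affecting cell-cycle control.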

[9] = NCI Yeast Anticancer Drug Screen. Data for the cln2 rad14 strain (AID 165);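 further: 0% = growth equal to vehicle treated cultures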; settings: S. cerevisiae cln2 rad14 strain, hits give high values
Procedure, shortened: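 Relative to vehicle controls, growth inhibition of compound-treated cln2 rad14 yeast was recorded.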

[10] = NCI Yeast Anticancer Drug Screen. Data for the bub3 strain (AID 167); settings: S. cerevisiae bub3 mutant strain, hits give high values
Procedure, shortened: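 Whole-cell yeast assay. The mutant strain was incubated with compounds, and growth inhibition was determined by comparison with vehicle-treated cells.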

[11] = NCI Yeast Anticancer Drug Screen. Data for the wt2 strain (AID 169);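 further: 0% = growth of vehicle-treated yeast cultures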; settings: S. cerevisiae wt2 strain growth inhibition, hits give high values
Procedure, shortened: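 Values express reduction in yeast growth under compound treatment, referenced to vehicle-treated cells.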

[12] = NCI Yeast Anticancer Drug Screen. Data for the mlh1 strain (AID 171);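 further: 0% = growth of vehicle-treated control cultures of the same strain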; settings: S. cerevisiae mlh1 strain growth inhibition, hits give high values
Procedure, shortened: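 Steps: expose the defined-mutant yeast strain to compound; expose a parallel culture to vehicle; measure growth; express compound effect as inhibition relative to the vehicle culture.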

[13] = NCI Yeast Anticancer Drug Screen. Data for the sgs1 strain (AID 173);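 further: 0% = growth of vehicle-only control cultures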; settings: S. cerevisiae sgs1 mutant, hits give high values
Procedure, shortened: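 Treat defined-mutant yeast with compound; measure growth; calculate inhibition relative to vehicle-treated cells.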

[14] = NCI Yeast Anticancer Drug Screen. Data for the mlh1 rad18 strain (AID 175); settings: S. cerevisiae mlh1 rad18 strain growth inhibition, hits give high values
Procedure, shortened: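 Test agents were incubated with a yeast strain of defined genotype (DNA damage repair defect). Inhibition of growth was derived by comparison with vehicle-exposed cultures.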

[15] = NCI Yeast Anticancer Drug Screen. Data for the rad18 strain (AID 177); settings: S. cerevisiae rad18 mutant growth inhibition, hits give high values
Procedure, shortened: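 A genetically defined yeast mutant impaired in DNA damage repair was treated with test compounds, then its growth was measured against cultures receiving vehicle alone.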

[16] = NCI Yeast Anticancer Drug Screen. Data for the rad52 strain (AID 147);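 further: 0% = growth of vehicle-treated control cultures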; settings: S. cerevisiae rad52 mutant growth inhibition, hits give high values
Procedure, shortened: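 Screen used a yeast mutant impaired in DNA repair. After compound exposure, growth was measured. Values reflect inhibition compared with vehicle-treated cells.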

[17] = at 5.0 µM (retest, dose inferred, filed as 0.5)
[18] = at 50.0 µM (retest, dose inferred, filed as 5.0)

Measured: growth inhibition

[N-]=[N+]=NC1CC(n2ccc(=O)[nH]c2=O)OC1COC(c1ccccc1)(c1ccccc1)c1ccccc1 (stereo not drawn)
inactive: [1]; at 1.2 µM 1% | [1]; at 3.7 µM 4% | [1]; at 11.0 µM 11% | [2]; at 1.2 µM 1% | [2]; at 3.7 µM 0% | [2]; at 11.0 µM 0% | [2]; at 33.0 µM -2% | [2]; at 100.0 µM -7% | [3]; at 1.2 µM 0% | [3]; at 3.7 µM 3% | [3]; at 11.0 µM 16% | [4]; at 1.2 µM 1% | [4]; at 3.7 µM 3% | [4]; at 11.0 µM 48% | [4]; at 50.0 µM 41.8% | [5]; at 1.2 µM -3% | [5]; at 3.7 µM -1% | [5]; [17] 18% | [5]; at 11.0 µM 27% | [6]; at 1.2 µM 2% | [6]; at 3.7 µM 5% | [6]; at 11.0 µM 18% | [7]; [17] 15% | [7]; at 50.0 µM 50.5% | [8]; at 1.2 µM -4% | [8]; at 3.7 µM -4% | [8]; at 11.0 µM 26% | [9]; [17] 33% | [10]; at 1.2 µM 0% | [10]; at 3.7 µM -2% | [10]; [17] 8% | [10]; at 11.0 µM 15% | [11]; at 1.2 µM 0% | [11]; at 3.7 µM -1% | [11]; at 11.0 µM 23% | [12]; at 1.2 µM 0% | [12]; at 3.7 µM 2% | [12]; at 11.0 µM 25% | [13]; at 1.2 µM 0% | [13]; at 3.7 µM 2% | [13]; at 11.0 µM 17% | [14]; at 50.0 µM 50.6% | [15]; at 1.2 µM 3% | [15]; at 3.7 µM 13% | [15]; at 11.0 µM 52%
active: [1]; at 33.0 µM 89% | [1]; at 100.0 µM 91% | [3]; at 33.0 µM 76% | [3]; at 100.0 µM 80% | [4]; [17] 76% | [4]; at 33.0 µM 93% | [4]; [18] 82% | [4]; at 100.0 µM 83% | [5]; at 33.0 µM 86% | [5]; [18] 79% | [5]; at 50.0 µM 89.7% | [5]; at 100.0 µM 85% | [6]; at 33.0 µM 77% | [6]; at 100.0 µM 81% | [7]; [18] 80% | [8]; at 33.0 µM 89% | [8]; at 100.0 µM 80% | [9]; [18] 81% | [9]; at 50.0 µM 88.9% | [10]; at 33.0 µM 85% | [10]; [18] 76% | [10]; at 50.0 µM 89.8% | [10]; at 100.0 µM 83% | [11]; at 33.0 µM 81% | [11]; at 100.0 µM 80% | [12]; at 33.0 µM 71% | [12]; at 100.0 µM 77% | [13]; at 33.0 µM 84% | [13]; at 100.0 µM 86% | [14]; [17] 74% | [14]; [18] 86% | [15]; at 33.0 µM 94% | [15]; at 100.0 µM 87%

CC(=O)c1ccc(NCN2C(=O)c3ccccc3C2=O)cc1
inactive: [16]; at 1.2 µM -31% | [16]; at 3.7 µM -8% | [16]; at 11.0 µM 28% | [1]; at 1.2 µM -51% | [1]; at 3.7 µM -41% | [1]; at 11.0 µM -36% | [1]; at 33.0 µM 66% | [2]; at 1.2 µM -17% | [2]; at 3.7 µM -32% | [2]; at 11.0 µM 6% | [4]; at 1.2 µM -20% | [4]; at 3.7 µM -12% | [4]; [17] 42% | [4]; at 11.0 µM 55% | [5]; at 1.2 µM -8% | [5]; at 3.7 µM -30% | [5]; [17] 51% | [5]; at 11.0 µM 16% | [6]; at 1.2 µM -50% | [6]; at 3.7 µM -39% | [6]; at 11.0 µM -19% | [6]; at 33.0 µM 66% | [7]; [17] 7% | [7]; [18] 25% | [8]; at 1.2 µM -19% | [8]; at 3.7 µM -32% | [8]; at 11.0 µM -31% | [8]; at 33.0 µM 53% | [9]; [17] 48% | [9]; [18] 35% | [10]; at 1.2 µM -15% | [10]; at 3.7 µM -2% | [10]; [17] 34% | [10]; at 11.0 µM 22% | [10]; [18] 42% | [11]; at 1.2 µM -49% | [11]; at 3.7 µM -36% | [11]; at 11.0 µM -15% | [11]; at 33.0 µM 64% | [12]; at 1.2 µM -44% | [12]; at 3.7 µM -48% | [12]; at 11.0 µM 6% | [12]; at 33.0 µM 68% | [13]; at 1.2 µM -25% | [13]; at 3.7 µM -28% | [13]; at 11.0 µM -13% | [14]; [17] 36% | [15]; at 1.2 µM -36% | [15]; at 3.7 µM -21% | [15]; at 11.0 µM 47%
active: [16]; at 33.0 µM 84% | [16]; at 100.0 µM 92% | [1]; at 100.0 µM 89% | [2]; at 33.0 µM 70% | [2]; at 100.0 µM 90% | [4]; at 33.0 µM 85% | [4]; [18] 99% | [4]; at 50.0 µM 82.7% | [4]; at 100.0 µM 89% | [5]; at 33.0 µM 81% | [5]; [18] 99% | [5]; at 50.0 µM 84.5% | [5]; at 100.0 µM 91% | [6]; at 100.0 µM 93% | [8]; at 100.0 µM 82% | [10]; at 33.0 µM 79% | [10]; at 100.0 µM 91% | [11]; at 100.0 µM 89% | [12]; at 100.0 µM 83% | [13]; at 33.0 µM 73% | [13]; at 100.0 µM 86% | [14]; [18] 99% | [14]; at 50.0 µM 85.8% | [15]; at 33.0 µM 90% | [15]; at 100.0 µM 92%
